# Assay results reported in PubChem BioAssay AID493131 (Broad Institute, 2011).
# The whole screen tested about 340,000 compounds, of which about 3,300 (0.97%) were called active. The sample holds actives, similar compounds and a random draw of the others, so the mix is not that of the screen. Unmarked numbers belong to inactive results.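 Rule for the calls: active = mean activation above about 17%, with every replicate also reaching it (limit read from the data, passing the limit was not always enough); inconclusive = only one of the two conditions met; inactive = the rest.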
# Biological target: Protein FosB (Mus musculus) (UniProt P13346)
# Sequence (P13346 whole entry, looked up): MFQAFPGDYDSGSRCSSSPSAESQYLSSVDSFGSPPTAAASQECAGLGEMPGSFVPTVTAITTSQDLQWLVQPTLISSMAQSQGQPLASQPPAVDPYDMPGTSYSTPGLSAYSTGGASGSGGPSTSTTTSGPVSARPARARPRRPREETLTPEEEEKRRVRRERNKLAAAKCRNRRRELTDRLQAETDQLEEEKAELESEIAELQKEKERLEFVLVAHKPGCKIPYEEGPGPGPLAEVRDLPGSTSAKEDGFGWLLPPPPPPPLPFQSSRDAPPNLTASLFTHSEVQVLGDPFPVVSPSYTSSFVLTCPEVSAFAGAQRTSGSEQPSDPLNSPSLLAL
# Experiment: activators of delta FosB homodimer, primary screen, biochemical, fluorescence polarization, TAMRA-CDK5 oligo, single point (AID 493131);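 note: fluorescence polarization rise as delta FosB binds a TAMRA Cdk5 AP-1 oligo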
# Conditions: purified delta FosB, at 25 µM, hits give high values, percent of positive-control signal above neutral wells
row,Structure (SMILES),activation
1,CN(C)NC(=O)C(NC(=O)c1ccc(N)cc1)C12CC3CC(CC(C3)C1)C2 (centres undefined),-3.81%
2,CC(=O)Nc1ccc(S(=O)(=O)N2CCC(NC(=O)c3ccccc3)CC2)cc1,3.46%
3,O=C(CNS(=O)(=O)c1ccc(Br)s1)NCc1ccc2c(c1)OCO2,-7.24%
4,CCN(C(=O)CSc1nc2ccccc2n1CC)C1CCS(=O)(=O)C1 (centres undefined),-12.5%
5,Cn1c(=O)oc2cc(S(=O)(=O)N3CCC(C(=O)Nc4ccc(OC(F)(F)F)cc4)CC3)ccc21,32.2% (active)
6,CC1=NN(c2cccc(Cl)c2)C(=O)C12CC(C)=C(C)CS2 (centres undefined),-6.87%
7,Cc1cccc(OCC(O)CN2CCN(CCN3C(=O)c4cccc5cccc(c45)C3=O)CC2)c1C (centres undefined),62.2% (active)
8,COc1ccc(CCN(C)C(=O)C23CC4CC(CC(Cl)(C4)C2)C3)cc1OC,-11.5%
9,COc1cccc(NC(=O)COC(=O)CCOc2ccccc2OC)c1,2.67%
10,Cc1noc(C)c1NC(=O)Nc1cccc2c1O[C@H](CN(C)C(=O)Nc1ccccc1)[C@@H](C)CN([C@H](C)CO)C2=O,4.59%
11,N#CCCN1CCN(S(=O)(=O)c2ccc(S(=O)(=O)NC3CCCCC3)cc2)CC1,-3.88%
12,CCn1cc(CN2CCC(C(=O)Nc3cccc(-c4cccc(Cl)c4)c3)CC2)c(C)n1,-5.85%
13,COc1ccc(C(=O)Nc2c(N)nc(SCC(=O)Nc3ccc(C(C)=O)cc3)[nH]c2=O)cc1,22% (active)
14,CCCCOc1ccc(NC(=O)CSCC(=O)OCC)cc1,-6.39%
15,CC12CN(Cc3ccccc3)CC(C)(CN(Cc3ccccc3)C1)C2=NO,-1.53%
16,O=C(CS(=O)(=O)c1ccccc1)Nc1ccc(S(=O)(=O)Nc2ccccn2)cc1,1.81%
17,Cc1ccc(S(=O)(=O)N2CCC(Oc3ccc(-n4cnnn4)cc3)CC2)cc1,58.6% (active)
18,Nc1cc(=O)n(Cc2ccccc2)c(=O)n1Cc1ccccc1,-1.18%
19,COc1ccc(Br)cc1C(=O)Nc1cccc(C)c1C,6.11%
20,O=C(Nc1ccc2ccccc2c1)/C(=C/c1cccc(Br)c1)NC(=O)c1ccco1,23% (active)
21,O=C(Nc1ccc(Br)cc1)c1cc(S(=O)(=O)Nc2ccccn2)ccc1Cl,40.2% (active)
22,CC1(C(=O)O)CCC(C(=O)Nc2ccc(Cl)c(Cl)c2)C1(C)C (centres undefined),-5.56%
23,O=C(NCc1ccc2c(c1)OCO2)c1c(-c2ccsc2)sc2ccccc12,-2.79%
24,COc1ccc2[nH]c(C(=O)N/N=C/c3cc(OC)c(OC)c(OC)c3)cc2c1,-21.6%
25,COc1cc(OC)cc(C(=O)N[C@H](C(=O)NNC(=O)c2ccc(Br)cc2)C(C)C)c1,23.4% (active)
26,Cc1ccc2c(c1)C1CN(C)CCC1N2S(=O)(=O)c1cccc(F)c1 (centres undefined),1.55%
27,Cc1ccc(NC(=O)Nc2ccccc2)c(Br)c1,-6.25%

row,Structure (SMILES),activation
1,C=CCn1c(=NC(=O)c2ccc(S(=O)(=O)N3CCCC3)cc2)sc2cc(NC(C)=O)ccc21,50.4% (active)
2,CCOC(=O)CNC(=O)CSc1nnc(-c2cccc(OC)c2)n1CC,-2.27%
3,CC(=O)Nc1ccc(S(=O)(=O)N2CCSCC2)cc1,-10.4%
4,C/C(CC(=O)NCc1ccc(Cl)cc1)=N\NC(=O)COc1ccc(C)cc1Br,-6.55%
5,CC(=O)N1CSCC1C(=O)O (centres undefined),0.385%
6,COc1cccc(/C=N/NC(=O)CNC(=O)c2ccc(S(=O)(=O)N3CCOCC3)cc2)c1OC,1.33%
7,O=C1c2cccc3cccc(c23)C(=O)N1CCCCCc1n[nH]c(=S)o1,-2.23%
8,CCOc1ccc2nc(N(CCN(C)C)C(=O)c3ccc4ccccc4c3)sc2c1,18.5% (active)
9,CN(C)CCN(C(=O)CN1C(=O)c2ccccc2C1=O)c1nc2cc3c(cc2s1)OCCO3,38% (active)
10,CC(C)c1c(C(=O)N/N=C/c2ccc(-c3ccccc3)cc2)nnn1-c1nonc1N,-2.45%
11,COc1ccc(C(=O)Nc2ccccc2C(=O)N2CCN(c3ccccc3)CC2)cc1,-0.701%
12,COc1cccc2c1C(=O)c1c(O)c3c(c(O)c1C2=O)CC(O)(C(C)=NNC(=O)c1ccc(Cl)c(Cl)c1)CC3OC1CC(N)C(O)C(C)O1 (centres undefined),-409%
13,O=C1c2ccccc2C(=O)N1CCCCCCN1C(=O)c2ccccc2C1=O,-2.1%
14,CCCCn1c(N)c(N(CC(C)C)C(=O)c2ccc(-n3c(C)ccc3C)cc2)c(=O)[nH]c1=O,8.61%
15,CCCCNC(=O)C(C)N(CCN(C)C)C(=O)CCCN1C(=O)NC(c2ccc(Cl)cc2)C(C(=O)OCc2ccccc2)=C1C (centres undefined),-3.28%
16,CCc1ccccc1NC(=O)CN(C)C(=O)c1cc(C2CC2)nn1-c1ccccc1,-9.06%
17,COC(=O)c1ccc(CSc2ccc(S(=O)(=O)N3CCCCC3)cn2)cc1,8.71%
18,O=C(c1ccc(F)cc1)c1cn(Cc2ccc(F)cc2)c2cc3c(cc2c1=O)OCCO3,-2.37%
19,CCCCCCCCCCOC(=O)Cn1c(COc2cccc(OC)c2)[n+](C)c2ccccc21,28.7% (active)
20,O=C(CN1C(=O)S/C(=C\c2ccccc2Cl)C1=O)NC1C=CS(=O)(=O)C1 (centres undefined),-2.97%
21,Cc1cc(SCC(=O)NCCN2C(=O)CSC2=O)nc2ccccc12,5.19%
22,CC(OC(=O)c1cc2ccccc2o1)C(=O)Nc1ccc(N2CCOCC2)cc1 (centres undefined),-0.675%
23,Nc1nc(COC(=O)CCC(=O)c2ccc(Cl)cc2)nc(Nc2ccccc2)n1,21.6% (active)
24,CCCCC1N2CC3([N+](=O)[O-])CN1CC([N+](=O)[O-])(C2)C3(C)C (centres undefined),0.0626%
25,O=C(CN(C(=O)CCC(=O)Nc1nccs1)c1ccc(F)cc1)NCc1ccc2c(c1)OCO2,6.39%
26,COc1ccc(C(=O)n2nc(-c3ccc(C)cc3)nc2N)cc1OC,8.05%
27,CCOC(=O)C1=C(COC(=O)[C@H](C)NS(=O)(=O)c2ccccc2F)NC(=O)NC1C (some centres undefined),-4.67%

row,Structure (SMILES),activation
1,Cc1nn(Cc2ccc(Cl)cc2)c(Cl)c1/C=N/NC(=O)CNc1ccccc1F,20.3% (active)
2,Fc1ccccc1N=C1Nc2cccc3cccc1c23,3.8%
3,CC(=O)c1cccc(NC(=O)[C@@H](NC(N)=O)C(C)C)c1,2.28%
4,Cc1cc(C)n2nc(CNS(=O)(=O)c3c(F)c(F)c(F)c(F)c3F)nc2n1,-1.9%
5,CNC(=O)C1CC(=O)N(c2ccc(OCC(=O)Nc3ccccc3C)cc2)C1 (centres undefined),5.55%
6,Cc1nc(/N=C(\N)NC(=O)NC2CCCCC2)nc2ccccc12,3.68%
7,Cc1ccc(OCC(=O)Nc2ccccc2C(=O)NC2CC2)cc1C,36.7% (active)
8,CC(C)c1cc(C(=O)O)on1,5.07%
9,COc1ccc(/C=N/NC(=O)c2ccncc2)cc1CN1CCCc2ccccc21,-19.4%
10,Nc1ccccc1/C=N\N=C/c1ccccc1N,1.65%
11,O=C1c2cccc3cccc(c23)C(=O)N1c1cccc(O)c1,27.4% (active)
12,O=C(c1cccc(N2CCCC2=O)c1)N1CCOCC1,-2.25%
13,CCc1ccc(C(=O)OCC(=O)NCC(F)(F)F)cc1,-1.18%
14,O=C(Nc1ccc(N2CCCC2=O)cc1)c1cncc(Br)c1,-1.59%
15,COc1cc(/C=C/C(=O)Nc2ccc(OC)c(S(=O)(=O)N3CCOCC3)c2)ccc1OCC#N,-6.09%
16,Cc1ccccc1NC(=O)CCOc1ccccc1,-7.98%
17,COc1ccc(C2CC(c3cccs3)Nc3nnnn32)cc1 (centres undefined),-5.14%
18,CCCc1cc(=O)[nH]c(SCC(=O)Nc2sc3c(c2C#N)CCCC3)n1,-10.9%
19,C/C=C(\C)C(=O)N1CC2(CC(c3cccc(NC(=O)CCCCC)c3)=NO2)C[C@@H]1C(N)=O (some centres undefined),-1.2%
20,CCc1ccc(CNC(=O)C2CCN(c3nnc(C)c4c(C)n(-c5ccc(C)cc5)nc34)CC2)cc1,82.7% (active)
21,O=C(O)c1ccccc1C(=O)NC1=NN(c2ccccc2)CC1,-3.52%
22,COc1cc(C)ccc1OCC(=O)OCC(=O)c1ccc[nH]1,6.43%
23,O=C(/C=C/c1ccc(F)cc1)NC(=S)NNC(=O)c1cccnc1,-8.6%
24,CC(C)CCNC(=O)c1ccc2c(Cl)c3c(nc2c1)CCC3,-19.8%
25,Cn1c(=O)c2c(nc(Br)n2CCSc2nc3ccccc3o2)n(C)c1=O,1.42%
